Assay results published in the supplement of paper PMC13094657.
± gives the standard deviation of the averaged measurements.

Tests used:
MDA-MB-231 [1] = test: cell viability relative to vehicle unstimulated control (fraction); higher = more viable cells; details: pre-treatment time: 18 h then 24 h IFNg/TNF
MDA-MB-231 [2] = test: kynurenine production, fold change vs DMSO IFNg/TNF control; higher = more kynurenine produced (less inhibition); details: pre-treatment time: 18 h then 24 h IFNg/TNF
Outline: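 MDA-MB-231 cells (7 × 10^4/well, 96-well plates, seeded 24 h earlier) were pre-treated 18 h with each natural product in 0.1% DMSO, then stimulated 24 h with IFNγ (1 U/ml) and TNF (6.25 ng/ml) at 37°C. Supernatant kynurenine was read at 492 nm after trichloroacetic acid and p-dimethylaminobenzaldehyde treatment, against 0–100 μM standards. Kynurenine production is the fold change over cytokine-stimulated vehicle wells on the same plate, averaged over duplicate plates in the first screening round.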
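Throughout, for cell viability relative to vehicle unstimulated control: viability of the cells left after supernatant collection, read with Deep Blue dye added for 4 h, as absorbance at 570 nm minus 600 nm.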

SMILES | cell viability (MDA-MB-231 [1]) | kynurenine production (MDA-MB-231 [2])
C=C(C)C1CC=C(C)[C@@H](O)C1 (stereo partly drawn) [Carveol] (compound dose: 10 uM) | 1.07 ± 0.081 | 0.801 ± 0.38
OCC1=C[C@@H](O)[C@@H]2C=CO[C@@H](O[C@@H]3O[C@H](CO)[C@@H](O)[C@H](O)[C@H]3O)[C@H]12 [Aucubin] (compound dose: 10 uM) | 1.01 ± 0.02 | 0.87 ± 0.041
C[C@@]12C[C@H](c3ccoc3)O[C@@]13C[C@H](OC3=O)[C@H]1[C@H]2C[C@@H]2C[C@H]1C(=O)O2 [Diosbulbin B] (compound dose: 10 uM) | 0.78 ± 0.24 | 0.779 ± 0.13
O=C1C[C@@H](O[C@@H]2O[C@H](CO)[C@@H](O)[C@H](O)[C@H]2O)CO1 [Kinsenoside] (compound dose: 10 uM) | 0.971 ± 0.18 | 1.01 ± 0.34
CC1CCC2(O)C(C)(C)C3CCC2(C)C1C3 (stereo not drawn) [Patchouli alcohol] (compound dose: 10 uM) | 0.994 ± 0.013 | 1.04 ± 0.064
COC(=O)[C@]12OC[C@]34[C@H]([C@@H](O)[C@@H]1O)[C@@]1(C)CC(=O)C(O)=C(C)[C@@H]1C[C@H]3OC(=O)[C@H](OC(=O)C=C(C)C)[C@@H]24 [Brusatol] (compound dose: 10 uM) | 0.432 ± 0.034 | 0.1176 ± 0.00049
C=C1[C@H](OC(=O)C(C)C)[C@@H](O)[C@@H](OC(=O)c2cccnc2)C(C)(C)/C=C/[C@H](C)[C@H](OC(C)=O)[C@@]2(O)C[C@@](C)(OC(C)=O)[C@H](OC(=O)c3ccccc3)[C@@H]2[C@H]1OC(C)=O [Jatrophane 3] (compound dose: 10 uM) | 1.04 ± 0.056 | 0.82 ± 0.18
OCC1=C[C@@H](O)[C@]2(O[C@@H]3O[C@H](CO)[C@@H](O)[C@H](O)[C@H]3O[C@@H]3O[C@H](CO)[C@@H](O)[C@H](O)[C@H]3O)C=CO[C@@H](O[C@@H]3O[C@H](CO)[C@@H](O)[C@H](O)[C@H]3O)[C@H]12 [Rehmannioside D] (compound dose: 10 uM) | 1.05 ± 0.29 | 0.941 ± 0.072
CC(=O)OC/C1=C/[C@H]2[C@@H](OC(=O)/C=C/c3ccccc3)[C@@H](C)C[C@]2(OC(C)=O)C(=O)/C(C)=C/[C@@H]2[C@H](CC1)C2(C)C [Euphorbia factor L7a] (compound dose: 10 uM) | 1.086 ± 0.0038 | 0.948 ± 0.035
CC(C)=CCC[C@@](C)(O)[C@H]1CC[C@]2(C)[C@@H]1[C@H](O)C[C@@H]1[C@@]3(C)CC[C@H](O)C(C)(C)[C@@H]3CC[C@]12C [(20R)-Protopanaxadiol] (compound dose: 10 uM) | 0.9532 ± 0.0069 | 0.793 ± 0.14
COC(=O)C1=CO[C@@H](O[C@@H]2O[C@H](CO[C@@H]3O[C@H](CO)[C@@H](O)[C@H](O)[C@H]3O)[C@@H](O)[C@H](O)[C@H]2O)[C@@H]2C(CO)=CC[C@H]12 [Genipin 1-β-D-gentiobioside] (compound dose: 10 uM) | 0.849 ± 0.014 | 0.718 ± 0.24
C[C@H]1[C@H](C)CC[C@]2(C(=O)O[C@@H]3O[C@H](CO[C@@H]4O[C@H](CO)[C@@H](O[C@@H]5O[C@H](C)[C@H](O)[C@@H](O)[C@H]5O)[C@H](O)[C@H]4O)[C@@H](O)[C@H](O)[C@H]3O)CC[C@]3(C)C(=CC[C@@H]4[C@@]5(C)C[C@@H](O)[C@H](O)[C@@](C)(CO)[C@@H]5CC[C@]43C)[C@H]12 [Asiaticoside] (compound dose: 10 uM) | 0.831 ± 0.1 | 0.85 ± 0.17
CC(=O)O[C@@H]1CC[C@@]2(C)[C@@H](CC[C@]3(C)[C@@H]2[C@H](O)C=C2[C@@H]4[C@@H](C)[C@H](C)CC[C@]4(C)CC[C@]23C)[C@@]1(C)C(=O)O [3-O-Acetyl-11-hydroxy-beta-boswellic acid] (compound dose: 10 uM) | 0.8634 ± 0.0022 | 0.988 ± 0.083
COC(=O)[C@@H]1C[C@@]23C4=C(CC[C@@H]5CN6C[C@@H](C)[C@@H](C[C@@H](OC(C)=O)[C@@]52COC(C)=O)[C@]63O)CC[C@@H]41 [Yuzurimine] (compound dose: 10 uM) | 1.04 ± 0.029 | 0.756 ± 0.07
C[C@H]1O[C@@H](O[C@H]2[C@@H](O)C[C@H](O[C@H]3[C@@H](O)C[C@H](O[C@H]4CC[C@@]5(C)[C@H](CC[C@@H]6[C@@H]5CC[C@]5(C)[C@@H](C7=CC(=O)OC7)CC[C@]65O)C4)O[C@@H]3C)O[C@@H]2C)C[C@H](O)[C@@H]1O [Digitoxin] (compound dose: 10 uM) | 0.997 ± 0.019 | 0.967 ± 0.023
CC(=O)O[C@H]1/C(CO)=C\C[C@H]2[C@@H](/C=C(/C)C(=O)[C@@]3(OC(C)=O)C[C@H](C)[C@H](OC(=O)c4ccccc4)[C@H]13)C2(C)C [Euphorbia factor L24] (compound dose: 10 uM) | 1.09 ± 0.022 | 0.911 ± 0.078
C[C@@H]1C(=O)O[C@H]2C[C@@]34O[C@@H]5OC(=O)[C@H](O)[C@@]56[C@H](C(C)(C)C)[C@H](O)C(OC3=O)[C@]64[C@]21O (stereo partly drawn) [Ginkgolide J] (compound dose: 10 uM) | 0.962 ± 0.014 | 0.875 ± 0.023

SMILES | cell viability (MDA-MB-231 [1]) | kynurenine production (MDA-MB-231 [2])
C/C1=C\CCC2=C[C@@H](OC2=O)c2c(C)coc2C1 [Linderalactone] (compound dose: 10 uM) | 0.998 | 0.815 ± 0.018
CN1CCC[C@H]1c1cccnc1 [(-)-nicotine] (compound dose: 10 uM) | 0.978 ± 0.08 | 1.04 ± 0.11
CC1(C)CCCC2(C)C1CCC1(C)OCCC12 (stereo not drawn) [Ambroxide] (compound dose: 10 uM) | 0.964 ± 0.053 | 0.891 ± 0.13
CO[C@H]1O[C@@H]2O[C@@]3(C)CC[C@H]4[C@H](C)CC[C@@H]([C@H]1C)[C@@]24OO3 [Artemether] (compound dose: 10 uM) | 1 ± 0.11 | 0.37 ± 0.12
O=c1cc(-c2ccc(O)cc2)oc2cc(O)cc(O)c12 [Apigenin] (compound dose: 10 uM) | 0.96 ± 0.053 | 0.806 ± 0.026
CC(C)=CCC[C@@](C)(O)[C@H]1CC[C@]2(C)[C@@H]1[C@H](O)C[C@@H]1[C@@]3(C)CC[C@H](O[C@@H]4O[C@H](CO)[C@@H](O)[C@H](O)[C@H]4O[C@@H]4O[C@H](CO)[C@@H](O)[C@H](O)[C@H]4O[C@@H]4OC[C@@H](O)[C@H](O)[C@H]4O)C(C)(C)[C@@H]3CC[C@]12C [Notoginsenoside Ft1] (compound dose: 2 uM) | 0.899 ± 0.026 | 0.86 ± 0.16
C=CC(C)(O)CCC=C(C)CCC=C(C)C (mixture of isomers) [Nerolidol] (compound dose: 10 uM) | 1.01 ± 0.043 | 0.798 ± 0.2
CC(C)=CCCC1(C)CCC2(C)C3CCC4(C)C(C)C(=O)CCC4C3(C)CCC2(C)C1 (stereo not drawn) [Shionone] (compound dose: 10 uM) | 1.02 ± 0.0034 | 0.776 ± 0.11
C=C1C[C@@]23CC[C@H]4[C@@](C)(CCC[C@@]4(C)C(=O)O[C@@H]4O[C@H](CO)[C@@H](O)[C@H](O)[C@H]4O)[C@@H]2CC[C@]1(O[C@@H]1O[C@H](CO)[C@@H](O)[C@H](O)[C@H]1O)C3 [Rubusoside] (compound dose: 10 uM) | 1.07 ± 0.02 | 0.88 ± 0.065
C=C1CC[C@@H]2[C@](C)(CO[C@@H]3O[C@H](CO)[C@@H](O)[C@H](O)[C@H]3O)CCC[C@@]2(C)[C@@H]1CCC1=CCOC1=O [Neoandrographolide] (compound dose: 10 uM) | 0.953 ± 0.034 | 0.893 ± 0.012
COC(=O)C1=C2CCOC3=C2C2=C1C(=O)[C@@H]1C[C@H]4N(C[C@@H](CC3)[C@@]24C)C[C@H]1C [Daphnicyclidin D] (compound dose: 10 uM) | 0.948 ± 0.076 | 0.831 ± 0.18
C[C@H]1O[C@@H](O[C@H]2CC[C@@]3(C)[C@@H](CC[C@]4(C)[C@@H]3C=CC3=C5CC(C)(C)CC[C@]5(CO)[C@H](O)C[C@]34C)[C@]2(C)CO)[C@H](O)[C@@H](O[C@@H]2O[C@H](CO)[C@@H](O)[C@H](O)[C@H]2O)[C@H]1O [Saikosaponin B2] (compound dose: 10 uM) | 1.047 ± 0.0068 | 0.739 ± 0.04
CO[C@@H]1C=C2[C@@H]3CC(C)(C)CC[C@]3(CO)[C@H](O)C[C@@]2(C)[C@]2(C)CC[C@H]3[C@](C)(CO)[C@@H](O[C@@H]4O[C@H](C)[C@H](O)[C@H](O[C@@H]5O[C@H](CO)[C@@H](O)[C@H](O)[C@H]5O)[C@H]4O)CC[C@]3(C)[C@@H]12 [Saikosaponin B4] (compound dose: 10 uM) | 1.12 ± 0.026 | 0.923 ± 0.21
CC1=CC23C(=O)C(C=C4COC(C)(C)OC4C24OC(C)(C)OC14)C1C(CC3C)C1(C)C (stereo not drawn) [Ingenol-3,4,5,20-diacetonide] (compound dose: 10 uM) | 1.09 ± 0.23 | 0.893 ± 0.14
CC1(C)CC[C@]2(C(=O)O[C@@H]3O[C@H](CO)[C@@H](O)[C@H](O)[C@H]3O)CC[C@]3(C)C(=CC[C@@H]4[C@@]5(C)CC[C@H](O[C@@H]6O[C@H](C(=O)O)[C@@H](O[C@@H]7O[C@@H](CO)[C@H](O)[C@H]7O)[C@H](O)[C@H]6O)C(C)(C)[C@@H]5CC[C@]43C)[C@@H]2C1 [Araloside A] (compound dose: 10 uM) | 1.05 ± 0.032 | 1.31 ± 0.014
CC(=O)OC(C)(C)CCC(=O)[C@](C)(O)[C@H]1[C@H](O)C[C@@]2(C)[C@@H]3CC=C4[C@@H](C[C@H](O)[C@@H](O)C4(C)C)[C@]3(C)C(=O)C[C@]12C [Cucurbitacin IIa] (compound dose: 10 uM) | 0.939 ± 0.036 | 0.778 ± 0.07
C=C1C(=O)O[C@H]2C1CC[C@@](C)(O)C13C=CC(C)(C21)C1(C3)C(=O)O[C@@H]2C3C(C)=CCC3[C@](C)(O)[C@H](OC(C)=O)CC21 (stereo partly drawn) [Handelin] (compound dose: 10 uM) | 0.83 ± 0.29 | 0.709 ± 0.3
